In PubChem BioAssay AID485294 (National Center for Advancing Translational Sciences (NCATS), 2010):
Among all 370,000 compounds or so, about 150 (0.041%) were called active. A call without a number means that no potency is given here. Inconclusive results (about 14%) are left out. The call rests on the fitted dose curve; in most records, active means well fitted inhibition curve with a large enough effect; inconclusive means small, poorly fitted or top-dose-only effect; inactive means flat fitted curve, though single readings scatter. Only a selection was taken, and actives are over-represented in it overall.

These molecules were tested against Beta-lactamase (Escherichia coli (strain K12)) (UniProt P00811) (assay: qHTS Inhibitors of AmpC Beta-Lactamase (assay with detergent)). Settings: AmpC hydrolysis of nitrocefin, absorbance 480 nm, 0.01% Triton; series mostly up to 114 µM.
Method: NIH Molecular Libraries Probe Production Network [MLPCN] NIH Chemical Genomics Center [NCGC] Assay Provider: Professor Brian Shoichet, UCSF Assay Overview: This aggregation profiling approach exploits the sensitivity of aggregate formation to detergent. Inhibition of b-lactamase is measured in the presence and absence of 0.01% Triton X-100. This particular assay had the prescence of 0.01% Triton X-100. See Pubchem assay "Promiscuous and Specific Inhibitors of AmpC Beta-Lactamase (assay without detergent)" for related screen. Compounds that inhibit only in the absence of detergent are considered likely promiscuous aggregators. A screen of 1,030 compounds was performed in Brian Shoichet's lab in 96-well format. AmpC activity was measured by following the absorbance at 480 nm. Nitrocefin is a chromogenic substrate: while nitrocefin is yellow (lmax 390 nm), the product of its hydrolysis is red (lmax 486 nm, 17,000 M-1). AmpC beta lactamase was provided by Shoichet Lab, UCSF.
Buffer: 20 mM phosphate buffer, pH 7.0 Triton X-100: No Detergent screen: 0.0001%, Detergent screen: 0.01%. Reagents/Controls: Buffer in columns 3 and 4 as negative control (no enzyme). 5.3 nM AmpC in columns 1, 2, 5-48. Titration of UCSF compound 9 control (from 10 mM, then 1:2) pin-transferred to column 2. Column 1 is neutral (100% activity). Assay Steps: Six uL of reagents were dispensed to 1536-well Greiner black clear bottom plates. Compounds and controls (23 nL) were transferred via Kalypsys PinTool. The plates were incubated for 15 min at room temperature, and then 2 uL of 800 uM solution of nitrocefin was added to start the reaction. The plates were immediately transferred to and read every 20 seconds for 4 min on ViewLux (Perkin-Elmer) High-throughput CCD imager using 480 nm absorbance protocol. During dispense, reagent bottles were kept submerged into 4 deg C water bath. Keywords: NIH Roadmap, MLSCN, MLI, MLSMR, qHTS, NCGC, AmpC Beta-Lactamase, Aggregation
Further: nearly all actives have a fitted effect of over 25% in size.
Potency means the concentration at half of the fitted maximal effect.

Chain of Beta-lactamase (Escherichia coli (strain K12)) (P00811 whole entry, looked up): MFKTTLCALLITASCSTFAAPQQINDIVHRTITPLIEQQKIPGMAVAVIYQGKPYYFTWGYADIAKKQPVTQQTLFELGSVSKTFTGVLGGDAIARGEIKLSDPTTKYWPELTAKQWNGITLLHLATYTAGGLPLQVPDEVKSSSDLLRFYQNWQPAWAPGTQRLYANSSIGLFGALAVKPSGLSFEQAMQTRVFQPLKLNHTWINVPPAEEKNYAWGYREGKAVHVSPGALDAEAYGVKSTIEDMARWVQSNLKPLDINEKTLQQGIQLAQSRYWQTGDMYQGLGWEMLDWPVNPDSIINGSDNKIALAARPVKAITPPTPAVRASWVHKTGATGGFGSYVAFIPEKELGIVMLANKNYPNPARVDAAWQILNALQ

Compound | Potency
CC1CCCN(Cc2c(O)ccc3c(=O)c(Oc4ccc(C(C)(C)C)cc4)c(C(F)(F)F)oc23)C1 (centres undefined) | inactive
Cn1c(=O)nc2n(-c3ccc(Br)cc3)c3cccc(Cl)c3cc-2c1=O | inactive
Cc1ccccc1CNC(=O)Cn1c(C)c2cnn(-c3ccccc3)c(=O)c2c1C | inactive
CSc1ccccc1-c1nnc(NC(=O)c2ccc3c(c2)OCCO3)o1 | inactive
CCC(=O)N1CCc2cc(Br)cc(S(=O)(=O)Nc3ccc(C)cc3C)c21 | inactive
CCCN(C(=O)Cn1cc(S(=O)(=O)N2CCN(c3ccccc3F)CC2)c2ccccc2c1=O)c1cccc(C)c1 | inactive
CCOc1ccc(C(NC(=O)c2cc(OC)c(OC)c(OC)c2)c2cc(Cl)c3cccnc3c2O)cc1 (centres undefined) | inactive
COc1ccc(-c2nc(C)c(CCNC(=O)c3ccc(C(F)(F)F)cc3)s2)cc1OC | inactive
COc1ccc(-c2nnc(SCC(=O)Nc3ccccc3C)o2)cc1OC | inactive
CCOC(=O)c1c(S(=O)(=O)N2CCC(C(=O)NCc3ccccc3OC)CC2)c(C)n(C)c1C | inactive
CCCNc1ncnc2c1c(-c1ccccc1)cn2-c1ccc(OCC)cc1 | inactive
CCCCN(CC)CCCNC(=O)Cn1ncc2c([nH]c3ccc(C)cc32)c1=O | inactive
O=C(/C=C/c1ccccc1)Nc1cc(-c2nc3cc(Cl)ccc3o2)ccc1Cl | inactive
CCOc1cc(C(=O)NCCc2csc3nc(-c4ccc(C)cc4)nn23)cc(OCC)c1OCC | inactive
CCS(=O)(=O)N1CCc2cc(C(=O)NCc3ccc(OC)cc3)ccc21 | inactive
COC(=O)C1=C(Nc2ccc(OC)cc2)C=C(C)C(C(=O)OC)C1c1ccc(C)cc1 (centres undefined) | inactive
COc1ccc(Cl)cc1S(=O)(=O)N1CCC(c2ccncc2)CC1 | inactive
Cc1ccc(C)c(N2CCN(CCCNC(=O)Nc3ccc(Cl)cc3)CC2)c1 | inactive
COc1ccc(-c2cc(C(F)(F)F)n3nc(-c4ccccc4)cc3n2)cc1OC | inactive
CCc1cccc(C)c1Nc1c(-c2ccc(N(C)C)cc2)nc2ncccn12 | inactive
CC1CCN(S(=O)(=O)c2ccc3c(c2)N(CC(=O)NCCc2ccccc2)C(=O)CO3)CC1 | inactive
COc1ccccc1NC(=O)COC(=O)COc1ccccc1F | inactive
Cc1ccc(Cl)cc1N1CCN(C(=O)c2cccn3c(=O)c4cc(Cl)ccc4nc23)CC1 | inactive
O=C(O)c1ccc(CSc2nc3cccnc3n2Cc2cccc(F)c2)cc1 | inactive

Compound | Potency
COCCCNC(=O)c1ccc(NC(=O)c2nsc3ccccc23)cc1 | inactive
COc1cc(-c2cc3n(C)c(C)c(CCC(=O)Nc4ccc(F)cc4)c(=O)n3n2)cc(OC)c1OC | inactive
CSc1ccc(C2C(C(=O)Nc3ccccc3)=C(C)Nc3nc4ccccc4n32)cc1 (centres undefined) | inactive
CSc1nc(=O)c2c(n1C)NC(=O)CC2c1ccccc1OC(C)C (centres undefined) | inactive
CCCNC(=O)CCC(=O)N1Cc2ccccc2Oc2ncccc21 | inactive
CNc1ccc(-c2nc(-c3ccco3)no2)cc1[N+](=O)[O-] | inactive
CCCCOc1ccc(CN2C(=O)C(=O)c3cc(Br)cc(C)c32)cc1OC | inactive
CC(C)C(=O)NC(=S)Nc1ccccc1F | inactive
O=C(Nc1ccc(O)c(-c2nc3ccccc3o2)c1)c1ccc(-c2cccc(Cl)c2)o1 | inactive
CC(C)(C)c1ccc(C(=O)NCC(c2ccc(Cl)cc2)N2CCOCC2)cc1 (centres undefined) | inactive
CCCN(CCC)CCNC(=O)c1ccc2c(c1)NC(=O)C(CS(=O)(=O)Cc1cccc(Br)c1)N2 (centres undefined) | inactive
O=C(CN1CCCC1)N1CCN(c2ccccc2)CC1 | inactive
COc1ccc(-c2cccc(NS(=O)(=O)c3cc(C)c(OC)c(C)c3C)c2)nn1 | inactive
CCC1=Nc2cc(C(=O)NCCCOC(C)C)ccc2Sc2ccc(C)cc21 | inactive
CC1CCCN(c2cc3c(cc2F)c(=O)c(S(=O)(=O)c2cccc(Cl)c2)cn3Cc2ccccc2)C1 (centres undefined) | inactive
Cc1c(NC(=O)Nc2ccc(F)c(Cl)c2)c(=O)n(-c2ccccc2)n1C | inactive
Cn1cc(C(=O)NCc2ccccc2F)cn1 | inactive
O=C(CSc1nccn1-c1ccc(F)cc1)Nc1cccc2ccccc12 | inactive
Cc1ccccc1OCc1ccc(-c2nc(C#N)c(N3CCCCC3)o2)o1 | inactive
CCCCN1CC(c2nc3ccccc3n2CCCCOc2ccc(C)cc2C)CC1=O (centres undefined) | inactive
CCOc1ccc(NC(=O)c2c(NC(=O)Cc3ccccc3)sc3c2CCCCC3)cc1 | inactive
COc1ccc2c(Sc3ccc(C)cc3)c(C(=O)NC(C)c3ccccc3)[nH]c2c1 (centres undefined) | inactive
Cc1cccc(-n2ncc(C(=O)N3CCN(c4ccc(Cl)cc4)CC3)c2C2CCN(C(=O)OC(C)(C)C)CC2)c1 | inactive
Cc1ccccc1C(=O)OC1OC(=O)C(Cl)=C1Nc1ccccc1 (centres undefined) | 14.1 µM (active)

Compound | Potency
COc1ccc2c(c1)c(N1CCCC1=O)c(C(=O)Nc1ccccc1C(F)(F)F)n2C | inactive
Cc1cc2c(cc1S(=O)(=O)CCC(=O)Nc1ccc(OC(F)(F)F)cc1)OCC(=O)N2 | inactive
Cc1cc(C)c(NC(=O)c2cc3sc(Cl)cc3n2C)c(C)c1 | 56.2 µM (active)
O=C(Nc1c(C(=O)N2CCN(c3ccc(F)cc3)CC2)oc2ccccc12)c1ccco1 | inactive
Cc1ccc(C)c(NC(=O)C2CCCN(S(=O)(=O)c3cn(C)cn3)C2)c1 (centres undefined) | inactive
O=C(Nc1ccc(S(=O)(=O)N2CCC(c3nc4ccccc4s3)CC2)cc1)c1ccccc1F | inactive
Cn1c2cc(B(O)O)sc2c2cnn(Cc3ccccc3F)c(=O)c21 | 2.82 µM (active)
Fc1ccc(C(Nc2ccc(Cl)c(C(F)(F)F)c2)c2nnc(-c3ccccc3)o2)cc1 (centres undefined) | inactive
O=S(=O)(c1ccc2nc(NCc3ccccc3Cl)ccc2c1)N1CCCCC1 | inactive
CCc1ccc(NC(=O)c2cnc3c(-c4ccccc4)c(C)nn3c2C)cc1 | inactive
CC(C)c1ccc(NS(=O)(=O)c2ccc3[nH]cc(C(=O)NC4CCCC4)c(=O)c3c2)cc1 | inactive
CCn1c(CN2CCC(C)CC2)nc2cc(NC(=O)c3ccccc3[N+](=O)[O-])ccc21 | inactive
O=C(CCS(=O)(=O)c1ccccc1)N(Cc1cccnc1)c1nc2c(F)cccc2s1 | inactive
CC(Oc1ccccc1F)C(=O)NN (centres undefined) | 79.4 µM (active)
CCCn1c(=N)c(C(=O)NCc2ccccc2)cc2c(=O)n3cccc(C)c3nc21 | inactive
O=C1OC(OC(=O)c2ccccc2Br)C(N2CCOCC2)=C1Cl (centres undefined) | 10 µM (active)
O=C(CSc1nnc(-c2ccccc2F)o1)Nc1cccc(C(F)(F)F)c1 | inactive
CCC(CC)c1nn2cc(-c3ccccc3)nc2s1 | inactive
CCOC(=O)c1ccc(NC(=O)C2CCN(S(=O)(=O)c3ccc4c(c3)CCCC(=O)N4)CC2)cc1 | inactive
COc1cc(NS(=O)(=O)c2ccc3c(c2)OCC(C(=O)N2CCCC2)O3)cc(OC)c1 (centres undefined) | inactive
COc1ccc2c(c1)c(=O)c(C(=O)c1ccccc1)cn2CC(=O)Nc1ccc2c(c1)OCCO2 | inactive
CCN(CC)S(=O)(=O)c1ccc2c(c1)N(CC(=O)NCC(C)c1ccccc1)C(=O)CO2 (centres undefined) | inactive
COc1ccc2c(c1)c(=O)c(S(=O)(=O)c1ccc(F)cc1)cn2CC(=O)Nc1ccc(C)cc1C | inactive
Cc1oc2ncn(CC(C)C)c(=O)c2c1C(=O)N1CCN(c2ccccc2F)CC1 | inactive

Compound | Potency
Cc1nn(C(=O)c2c(F)cccc2F)c(C)c1S(=O)(=O)N1CCOCC1 | inactive
Cc1ccc2nc(COc3cccc(NC(=O)Nc4ccc(C)c(Cl)c4)c3)cc(=O)n2c1 | inactive
COC(=O)c1cc(NC(=O)c2cnc(SC)nc2-c2ccccc2)cc(C(=O)OC)c1 | inactive
CCOC(=O)c1c(CNCc2ccccc2F)c2sc(C)cc2n1C | inactive
CC(C)(C)NC(=O)C(c1ccncc1)N(C(=O)CNC(=O)c1ccco1)c1ccc2c(c1)OCO2 (centres undefined) | inactive
Nc1ccc(Nc2cc(O)c3ncccc3c2)cc1 | inactive
O=C(c1cccs1)c1cn(CCOc2ccc(Cl)cc2)c2ccccc12 | inactive
CC1=C(C(=O)OCc2ccc(C)cc2)C(c2ccccc2Cl)CC(=O)N1 (centres undefined) | inactive
COc1ccc(-c2nc3sc(CCNC(=O)C(C)(C)C)c(C)n3n2)cc1 | inactive
CCOC(=O)c1c(C)[nH]c(CCC(=O)NCCCN2CCN(c3cc(C)ccc3C)CC2)c1C | inactive
O=C(Cn1cc(SCc2ccccc2)c2ccccc21)N1CCCCC1 | inactive
Cc1ccc(NC(=O)Cc2ccc(NC(=O)N3CCCCc4ccccc43)cc2)cc1 | inactive
CCOc1ccc(CNC(=O)Cn2cc3c(n2)-c2c(oc(C(=O)N4CCCC4)c2C)CC3)cc1 | inactive
Clc1ccc(CSc2nncn3c2cc2occc23)cc1 | inactive
O=C(Cn1c(-c2cccs2)cc2ccccc21)NCCc1ccc(Cl)cc1 | inactive
Cc1ccc(C(=O)NCCSc2c(C)[nH]c3ccccc23)cc1C | inactive
COc1ccc(-c2nc3sc(CCNS(=O)(=O)c4ccc(F)c(C)c4)c(C)n3n2)cc1 | inactive
Cc1ccc(Cl)cc1NC(=O)CSc1nc2ccccc2nc1Cc1ccccc1 | inactive
COc1ccc(N2CCN(C(=O)C3CCCN(C(=O)c4cc5sccc5n4C)C3)CC2)cc1 (centres undefined) | inactive
CCc1ccccc1NC(=O)Cn1c(=O)n(CC2CCC(C(=O)NCCc3ccccc3)CC2)c(=O)c2ccccc21 (centres undefined) | inactive
COc1cc(NC(=O)Cn2c(=O)n(Cc3ccco3)c(=O)c3oc4ccccc4c32)cc(OC)c1 | inactive
CCN(CCCNC(=O)c1ccc(Sc2ccc(C)cc2)c(NC(C)=O)c1)c1cccc(C)c1 | inactive
